Test results: PubChem BioAssay

Assay: modulators of CIT2-GFP expression in yeast, confirmation, S. cerevisiae, GFP fusion, cherry picks, mother/daughter gates (AID 2274)
Settings: S. cerevisiae CIT2-GFP strain, flow cytometry, 3 h; measured here: mother cell gate; at 10 µM; stronger effect = higher value

Row | SMILES | GFP response, % of DMSO
1 | O=C(CCC(F)(F)F)N1CCC(CO)(CCc2ccccc2)CC1 | 106%
2 | O=C(Nc1cc(Sc2ccccn2)cc([N+](=O)[O-])c1)c1cccc(F)c1 | 94.9%
3 | CC(=O)Nc1cccc(/C(C)=N/NC(=O)c2ccccc2Cl)c1 | 99.7%
4 | Cc1cc(Br)c2c(c1)/C(=C/C(=O)c1cccs1)C(=O)N2 | 95.7%
5 | N=C1S/C(=C\c2ccco2)C(=O)N1c1nccs1 | 103%
6 | Cc1cc(NC(=O)c2cccnc2Cl)ccc1NC(=O)c1cc2ccccc2o1 | 103%
7 | COc1ccc2c(/C=C/c3cc[n+](C)cc3)c[nH]c2c1 | 157%
8 | C/C(=N\NC(=O)COc1ccccc1-c1ccccc1)c1ccccn1 | 97.7%
9 | CC(=O)c1cc(NC(=O)c2ccc(C)cc2)c(=O)oc1C | 96.8%
10 | O=C(Cc1ccc(Cl)cc1)NNC(=S)NC(=O)c1cccs1 | 104%
11 | COc1ccc(NC(=O)Nc2ccon2)c(OC)c1 | 101%
12 | O=S(=O)(c1ccc(Oc2ccc(Br)cc2)cc1)N1CCOCC1 | 93.3%
13 | Cc1cccn2c(=O)c(/C=C(\C#N)C(=O)NCc3ccco3)c(N3CCCC(C)C3)nc12 (stereo not given) | 99.7%
14 | CCS(=O)(=O)Nc1cccc(C2=NN(S(C)(=O)=O)C(c3ccccc3)C2)c1 (stereo not given) | 110%
15 | Cc1ccc(C(C(=O)NC2CCCCC2)N(CCCN2CCOCC2)C(=O)c2snc(C(N)=O)c2N)cc1 (stereo not given) | 103%
16 | O=C(O)C1CCN(S(=O)(=O)c2ccc(Oc3ccccc3)cc2)CC1 | 98%
17 | CCCC(=O)Nc1ccc(C(=O)/C=C/c2ccc(SC)cc2)cc1 | 93.4%
18 | Cc1cccc(CS(=O)(=O)c2ncc(Cl)c(C(=O)NCc3ccc4c(c3)OCO4)n2)c1 | 108%
19 | Cc1nnc(NC(=O)c2ccc(S(=O)(=O)N(C)Cc3ccccc3)cc2)o1 | 102%
20 | Clc1cnc(N/N=C/c2cccs2)c(Cl)c1 | 97.1%

Row | SMILES | GFP response, % of DMSO
21 | CC1CCCN(CCCNC(=O)C2CCN(S(=O)(=O)N3CCC4(CC3)OCCO4)CC2)C1 (stereo not given) | 106%
22 | Clc1ccc(OCCn2cnc3ccccc32)c(Cl)c1 | 84.3%
23 | O=C(O)c1ccn2c(C(=O)c3ccccc3)c(-c3ccccc3)cc2c1 | 97.3%
24 | CC(=O)Oc1ccc(N2C(=O)C3C4C=CC(CO)(O4)C3C2=O)cc1 (stereo not given) | 104%
25 | COc1ccc(/C=C/C(=O)c2ccc(Cl)cc2)c(OC)c1 | 97.3%
26 | O=C(CN1C(=O)c2cccc3cccc(c23)C1=O)N1CCCCCC1 | 101%
27 | COC(=O)c1ccc(CS(=O)(=O)c2ccc(F)cc2)o1 | 98.2%
28 | O=C(c1cccc(COCC(F)(F)C(F)F)c1)N1CCN(c2ccccc2)CC1 | 98%
29 | COc1ccccc1N=Cc1nc(-c2ccccc2)oc1OC(C)=O | 90.7%
30 | CNC(=O)c1c(O)c2cccc3c2n(c1=O)CC3 | 93.3%
31 | O=[N+]([O-])c1cc(S(=O)(=O)C(F)(F)F)ccc1Sc1nc2ccccc2s1 | 99.7%
32 | CN(C)c1ccc(/C=C/c2cc[n+](C)cc2)cc1 | 134%
33 | O=c1oc(/C=C/c2ccc([N+](=O)[O-])s2)nc2ccccc12 | 181%
34 | Cc1ccc(Sc2ncnc3onc(C)c23)cc1 | 102%
35 | COc1ccc(C(=O)c2no[n+]([O-])c2C(=O)c2ccc(OC)cc2)cc1 | 73.6%
36 | CCN(CC)CCCN(Cc1cc2cc3c(cc2[nH]c1=O)OCO3)C(=S)Nc1ccccc1 | 120%
37 | COc1ccc(-c2cc(C(F)(F)F)nc(N3CCOCC3)n2)cc1OC | 109%
38 | O=c1/c(=C/c2cccc3ccccc23)sc2ncnn12 | 100%
39 | Cc1ccccc1NC(=O)c1ccccc1O | 98.1%
40 | COc1ccccc1-c1noc(-c2cc(OC)c(OC)c(OC)c2)n1 | 98.7%
